About 21,000 targets were measured; listed, in parts, are those with the largest changes and a random draw of the rest.
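Also: competitive chemoproteomic profiling in live THP-1 cells with an iodoacetamide desthiobiotin (IA-DTB) probe, comparing probe-labelled peptide intensities in compound-treated cells against DMSO-treated controls.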

Chain of UniProt O95365 (O95365 whole entry, looked up): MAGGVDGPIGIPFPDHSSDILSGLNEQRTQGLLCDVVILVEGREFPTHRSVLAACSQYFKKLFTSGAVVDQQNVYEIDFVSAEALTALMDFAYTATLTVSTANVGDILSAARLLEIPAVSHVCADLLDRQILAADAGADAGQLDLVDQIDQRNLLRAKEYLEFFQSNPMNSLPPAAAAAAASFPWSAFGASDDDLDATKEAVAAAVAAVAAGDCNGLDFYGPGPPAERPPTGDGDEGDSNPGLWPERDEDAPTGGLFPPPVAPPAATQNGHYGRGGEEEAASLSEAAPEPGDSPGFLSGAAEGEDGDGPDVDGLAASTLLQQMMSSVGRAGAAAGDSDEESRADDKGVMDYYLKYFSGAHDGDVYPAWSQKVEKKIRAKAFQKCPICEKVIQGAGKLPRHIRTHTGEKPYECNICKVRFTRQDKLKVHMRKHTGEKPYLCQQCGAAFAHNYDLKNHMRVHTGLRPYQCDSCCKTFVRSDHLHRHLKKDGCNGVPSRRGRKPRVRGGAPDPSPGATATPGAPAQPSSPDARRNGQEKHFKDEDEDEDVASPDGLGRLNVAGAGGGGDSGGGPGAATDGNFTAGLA
Chain of UniProt O43670 (O43670 whole entry, looked up): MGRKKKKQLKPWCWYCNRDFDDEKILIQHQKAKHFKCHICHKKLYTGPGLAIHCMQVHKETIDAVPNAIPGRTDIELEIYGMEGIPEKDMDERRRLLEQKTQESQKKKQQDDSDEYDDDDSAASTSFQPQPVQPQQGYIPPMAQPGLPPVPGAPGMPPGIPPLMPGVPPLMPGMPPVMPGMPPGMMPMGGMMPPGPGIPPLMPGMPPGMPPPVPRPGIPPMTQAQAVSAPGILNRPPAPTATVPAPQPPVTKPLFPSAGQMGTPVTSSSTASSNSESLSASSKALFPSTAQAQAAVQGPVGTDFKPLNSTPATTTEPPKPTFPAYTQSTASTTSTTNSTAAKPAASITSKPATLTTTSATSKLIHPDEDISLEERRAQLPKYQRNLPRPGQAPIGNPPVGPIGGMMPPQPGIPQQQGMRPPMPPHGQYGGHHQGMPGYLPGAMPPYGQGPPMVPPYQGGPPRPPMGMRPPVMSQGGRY
Chain of UniProt Q9P2E3 (Q9P2E3 whole entry, looked up): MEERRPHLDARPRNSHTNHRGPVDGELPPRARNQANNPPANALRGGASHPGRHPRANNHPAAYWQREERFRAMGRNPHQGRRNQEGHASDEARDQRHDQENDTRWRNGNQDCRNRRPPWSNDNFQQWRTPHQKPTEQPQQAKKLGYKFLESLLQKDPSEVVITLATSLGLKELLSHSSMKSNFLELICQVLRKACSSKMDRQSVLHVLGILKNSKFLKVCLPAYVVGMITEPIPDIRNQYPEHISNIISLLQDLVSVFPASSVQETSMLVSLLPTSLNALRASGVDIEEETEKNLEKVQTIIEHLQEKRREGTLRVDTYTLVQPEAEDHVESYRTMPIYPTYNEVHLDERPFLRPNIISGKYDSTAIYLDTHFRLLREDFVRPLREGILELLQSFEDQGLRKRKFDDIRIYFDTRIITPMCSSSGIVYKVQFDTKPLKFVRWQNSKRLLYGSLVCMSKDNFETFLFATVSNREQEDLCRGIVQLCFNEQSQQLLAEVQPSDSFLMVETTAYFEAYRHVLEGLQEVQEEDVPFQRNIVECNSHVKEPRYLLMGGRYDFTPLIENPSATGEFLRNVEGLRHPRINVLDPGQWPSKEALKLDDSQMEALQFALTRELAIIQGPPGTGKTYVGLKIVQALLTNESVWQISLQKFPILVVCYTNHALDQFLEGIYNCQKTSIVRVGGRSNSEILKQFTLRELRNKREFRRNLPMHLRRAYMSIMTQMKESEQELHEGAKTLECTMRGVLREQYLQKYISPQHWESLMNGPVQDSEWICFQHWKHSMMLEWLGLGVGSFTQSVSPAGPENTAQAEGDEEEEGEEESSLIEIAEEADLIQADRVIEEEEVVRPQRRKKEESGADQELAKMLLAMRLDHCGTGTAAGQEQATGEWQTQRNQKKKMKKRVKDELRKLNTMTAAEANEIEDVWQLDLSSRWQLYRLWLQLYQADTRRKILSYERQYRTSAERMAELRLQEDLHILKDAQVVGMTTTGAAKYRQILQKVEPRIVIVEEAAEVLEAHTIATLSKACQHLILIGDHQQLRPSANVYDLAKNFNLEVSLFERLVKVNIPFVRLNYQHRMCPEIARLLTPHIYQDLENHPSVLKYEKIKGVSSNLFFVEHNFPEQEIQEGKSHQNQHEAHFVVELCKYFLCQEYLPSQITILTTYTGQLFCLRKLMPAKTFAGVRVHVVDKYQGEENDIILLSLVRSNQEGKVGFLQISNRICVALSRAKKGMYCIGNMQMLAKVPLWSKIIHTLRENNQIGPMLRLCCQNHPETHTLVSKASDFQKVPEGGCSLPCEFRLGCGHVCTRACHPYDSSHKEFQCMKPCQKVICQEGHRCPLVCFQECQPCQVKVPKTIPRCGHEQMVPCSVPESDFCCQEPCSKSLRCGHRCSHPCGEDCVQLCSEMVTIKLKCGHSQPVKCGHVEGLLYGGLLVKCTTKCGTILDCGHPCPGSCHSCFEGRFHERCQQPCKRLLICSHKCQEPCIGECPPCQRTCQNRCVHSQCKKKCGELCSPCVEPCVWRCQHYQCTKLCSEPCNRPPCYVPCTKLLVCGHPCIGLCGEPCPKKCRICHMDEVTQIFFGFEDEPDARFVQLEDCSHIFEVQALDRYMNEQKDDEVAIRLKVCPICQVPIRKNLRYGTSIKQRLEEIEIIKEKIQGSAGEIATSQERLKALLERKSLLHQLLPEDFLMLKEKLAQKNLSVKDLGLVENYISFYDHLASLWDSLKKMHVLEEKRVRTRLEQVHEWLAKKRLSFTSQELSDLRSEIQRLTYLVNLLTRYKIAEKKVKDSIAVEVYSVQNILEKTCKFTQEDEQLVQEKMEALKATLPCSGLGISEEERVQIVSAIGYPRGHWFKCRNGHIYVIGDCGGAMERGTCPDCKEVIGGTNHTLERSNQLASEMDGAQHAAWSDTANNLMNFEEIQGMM
Chain of UniProt Q5T4F4 (Q5T4F4 whole entry): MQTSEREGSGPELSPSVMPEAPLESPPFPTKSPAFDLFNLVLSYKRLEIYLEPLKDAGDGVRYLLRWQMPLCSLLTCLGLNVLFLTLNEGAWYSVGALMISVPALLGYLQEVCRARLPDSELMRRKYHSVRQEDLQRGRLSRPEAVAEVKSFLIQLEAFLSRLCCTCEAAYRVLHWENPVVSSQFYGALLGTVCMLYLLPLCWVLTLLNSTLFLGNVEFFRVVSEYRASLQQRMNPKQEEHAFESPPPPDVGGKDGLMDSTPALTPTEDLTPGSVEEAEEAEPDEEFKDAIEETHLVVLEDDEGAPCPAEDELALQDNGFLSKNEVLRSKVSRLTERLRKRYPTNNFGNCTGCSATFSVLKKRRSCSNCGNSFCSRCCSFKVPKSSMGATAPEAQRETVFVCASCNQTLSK
Chain of UniProt Q5VV52 (Q5VV52 whole entry, looked up): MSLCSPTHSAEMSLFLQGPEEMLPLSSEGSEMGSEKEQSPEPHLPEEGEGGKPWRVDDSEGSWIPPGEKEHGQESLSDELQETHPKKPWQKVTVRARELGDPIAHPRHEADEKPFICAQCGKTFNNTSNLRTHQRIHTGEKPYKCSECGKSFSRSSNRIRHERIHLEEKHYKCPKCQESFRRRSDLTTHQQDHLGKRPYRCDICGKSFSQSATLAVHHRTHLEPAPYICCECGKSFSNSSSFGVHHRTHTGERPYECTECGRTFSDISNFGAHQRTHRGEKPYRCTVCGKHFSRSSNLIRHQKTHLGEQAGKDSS
Chain of UniProt Q8TCF1 (Q8TCF1 whole entry, looked up): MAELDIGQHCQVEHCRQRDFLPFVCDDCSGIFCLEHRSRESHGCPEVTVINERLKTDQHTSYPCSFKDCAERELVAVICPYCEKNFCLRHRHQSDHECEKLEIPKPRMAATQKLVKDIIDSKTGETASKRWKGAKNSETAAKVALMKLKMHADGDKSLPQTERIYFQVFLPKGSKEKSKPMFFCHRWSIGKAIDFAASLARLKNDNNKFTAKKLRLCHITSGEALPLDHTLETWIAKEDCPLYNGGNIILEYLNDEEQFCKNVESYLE
Chain of UniProt Q8N1W2 (Q8N1W2 whole entry): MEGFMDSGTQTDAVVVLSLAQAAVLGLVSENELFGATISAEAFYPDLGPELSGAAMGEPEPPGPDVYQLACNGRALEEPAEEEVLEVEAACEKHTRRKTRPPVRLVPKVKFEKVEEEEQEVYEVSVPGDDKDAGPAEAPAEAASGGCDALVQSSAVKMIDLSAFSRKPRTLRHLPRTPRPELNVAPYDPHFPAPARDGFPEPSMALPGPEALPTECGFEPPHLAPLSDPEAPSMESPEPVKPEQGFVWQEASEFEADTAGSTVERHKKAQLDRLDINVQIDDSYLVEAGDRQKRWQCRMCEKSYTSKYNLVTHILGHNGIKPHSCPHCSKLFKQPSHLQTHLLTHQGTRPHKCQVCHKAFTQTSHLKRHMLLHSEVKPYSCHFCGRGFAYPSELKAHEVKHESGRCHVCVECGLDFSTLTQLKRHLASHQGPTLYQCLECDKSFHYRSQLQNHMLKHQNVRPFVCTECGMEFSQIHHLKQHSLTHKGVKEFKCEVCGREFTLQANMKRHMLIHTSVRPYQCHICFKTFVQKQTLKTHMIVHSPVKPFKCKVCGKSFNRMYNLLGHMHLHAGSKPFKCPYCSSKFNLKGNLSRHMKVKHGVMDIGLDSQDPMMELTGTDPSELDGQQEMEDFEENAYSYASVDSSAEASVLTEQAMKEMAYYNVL
Chain of UniProt Q04917 (Q04917 whole entry, looked up): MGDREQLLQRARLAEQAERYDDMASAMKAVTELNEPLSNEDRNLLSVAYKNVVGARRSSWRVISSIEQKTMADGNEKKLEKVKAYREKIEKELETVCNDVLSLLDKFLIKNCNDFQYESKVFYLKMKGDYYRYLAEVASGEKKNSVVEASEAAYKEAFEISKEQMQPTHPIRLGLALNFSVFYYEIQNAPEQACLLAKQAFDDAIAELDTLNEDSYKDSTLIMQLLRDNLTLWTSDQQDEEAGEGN

Compound in one experiment: CC1Cc2ccccc2N1C(=O)C1CCCN(C1)C(=O)CCl (mixture of isomers) [TRIM25 ligand 11 (diastereomer mixture)]
In words: probe-labelled cysteine peptide fold change vs DMSO (competition) (log2 fold change); higher = less target engagement (more negative = stronger competition). The conditions noted are these: 10 µM; THP-1; incubation time: 4 h.
With “XRN2_Q9H0D6_296_HDELADSLPCAEGEFIFLR (UniProt Q9H0D6)”, the “probe-labelled cysteine peptide fold change” value was determined as 0.409.
Same read-out and setting: the figure for “ZNF316_A6NFI3_861_CADCGR (UniProt A6NFI3)” is 0.139; for “XRN2_Q9H0D6_296_GKHDELADSLPCAEGEFIFLR (UniProt Q9H0D6)” it is 0.0997; for “ZMYND8_Q9ULU4_106_EGQVLCCELCPR (UniProt Q9ULU4)” it is 0.247.
The same measure, in the same setting: for “ZNF280D_Q6N043_323_CFSCLK (UniProt Q6N043)” the value was 0.0838.
The same measure, in the same setting: the figure for “XRN2_Q9H0D6_736_FSLDEEAILPDQIVCSPVPMLR (UniProt Q9H0D6)” is 0.234; for “ZNF207_O43670_54_KLYTGPGLAIHCMQVHK (UniProt O43670)” it is -0.6; for “XRN1_Q8IZH2_16_YPCLSEVVK (UniProt Q8IZH2)” it is 0.0639.
As to “ZBTB7A_O95365_34_TQGLLCDVVILVEGR (UniProt O95365)”, the “probe-labelled cysteine peptide fold change” value is 0.149.
The same measure, in the same setting: for “ZW10_O43264_650_LGIVWQDVLPVNIYCK (UniProt O43264)” the value was 0.0783; for “ZNF710_Q8N1W2_91_ALEEPAEEEVLEVEAACEK (UniProt Q8N1W2)”, 0.158; for “ZNFX1_Q9P2E3_1416_CGHVEGLLYGGLLVK (UniProt Q9P2E3)”, -0.0464.
Still for that read-out and setting: for “ZNF417_Q8TAU3_56_DVMLENLALISSLGCWCGSK<|>ZNF587_Q96SQ5_56_DVMLENLALISSLGCWCGSK (UniProt Q96SQ5+Q8TAU3)” the value was 0.112; for “YES1_P07947_255_LTTVCPTVKPQTQGLAK (UniProt P07947)”, -0.0129.
For “ZW10_O43264_588_LGTECFLAQMR (UniProt O43264)”, the “probe-labelled cysteine peptide fold change” value is 0.647.
On the same count and under the same terms, the figure for “ZCCHC3_Q9NUD5_238_REQEDCWENFVVLGR (UniProt Q9NUD5)” is 0.192.
As for “ZNF687_Q8N1G0_576_CSLLLHAR (UniProt Q8N1G0)”, the “probe-labelled cysteine peptide fold change” value is 0.101.
Still for that read-out and setting: for “ZFAND1_Q8TCF1_64_LKTDQHTSYPCSFK (UniProt Q8TCF1)” the value was -0.0624; for “ZFYVE27_Q5T4F4_353_RYPTNNFGNCTGCSATFSVLK (UniProt Q5T4F4)”, -0.247; for “ZW10_O43264_568_LAPILCDGTATFVDLVPGFR (UniProt O43264)”, 0.117.
Same read-out and setting: the figure for “YES1_P07947_42_YRPENTPEPVSTSVSHYGAEPTTVSPCPSSSAK (UniProt P07947)” is -0.0245.
With “ZNF691_Q5VV52_230_THLEPAPYICCECGK (UniProt Q5VV52)”, the “probe-labelled cysteine peptide fold change” value was -0.272.
For the target “YWHAH_Q04917_97_ELETVCNDVLSLLDK (UniProt Q04917)”, the “probe-labelled cysteine peptide fold change” value was -0.1.

The experiment is the same for the next values; noted with them: 50 µM; THP-1; incubation time: 4 h.
Turning to “XRN2_Q9H0D6_296_HDELADSLPCAEGEFIFLR (UniProt Q9H0D6)”, the “probe-labelled cysteine peptide fold change” value was -0.0107.
On the same count and under the same terms, for “ZNF316_A6NFI3_861_CADCGR (UniProt A6NFI3)” the value was 0.163.
On the same count and under the same terms, for “XRN2_Q9H0D6_296_GKHDELADSLPCAEGEFIFLR (UniProt Q9H0D6)” the value was -0.0177; for “ZMYND8_Q9ULU4_106_EGQVLCCELCPR (UniProt Q9ULU4)”, 0.0715.
Still for that read-out and setting: for “ZNF280D_Q6N043_323_CFSCLK (UniProt Q6N043)” the value was 0.233; for “XRN2_Q9H0D6_736_FSLDEEAILPDQIVCSPVPMLR (UniProt Q9H0D6)”, 0.0197; for “ZNF207_O43670_54_KLYTGPGLAIHCMQVHK (UniProt O43670)”, -0.388.
In the case of “XRN1_Q8IZH2_16_YPCLSEVVK (UniProt Q8IZH2)”, the “probe-labelled cysteine peptide fold change” value came to 0.0149.
The same measure, in the same setting: the figure for “ZBTB7A_O95365_34_TQGLLCDVVILVEGR (UniProt O95365)” is -0.0545; for “ZW10_O43264_650_LGIVWQDVLPVNIYCK (UniProt O43264)” it is 0.0695; for “ZNF710_Q8N1W2_91_ALEEPAEEEVLEVEAACEK (UniProt Q8N1W2)” it is -0.171.
With “ZNFX1_Q9P2E3_1416_CGHVEGLLYGGLLVK (UniProt Q9P2E3)”, the “probe-labelled cysteine peptide fold change” value is -0.153.
Still for that read-out and setting: for “ZNF417_Q8TAU3_56_DVMLENLALISSLGCWCGSK<|>ZNF587_Q96SQ5_56_DVMLENLALISSLGCWCGSK (UniProt Q96SQ5+Q8TAU3)” the value was 0.104.
Same read-out and setting: the figure for “YES1_P07947_255_LTTVCPTVKPQTQGLAK (UniProt P07947)” is -0.34; for “ZW10_O43264_588_LGTECFLAQMR (UniProt O43264)” it is 0.508; for “ZCCHC3_Q9NUD5_238_REQEDCWENFVVLGR (UniProt Q9NUD5)” it is 0.112.
Still for that read-out and setting: for “ZNF687_Q8N1G0_576_CSLLLHAR (UniProt Q8N1G0)” the value was 0.0491.
For the target “ZFAND1_Q8TCF1_64_LKTDQHTSYPCSFK (UniProt Q8TCF1)”, the “probe-labelled cysteine peptide fold change” value was -0.388.
On the same count and under the same terms, for “ZFYVE27_Q5T4F4_353_RYPTNNFGNCTGCSATFSVLK (UniProt Q5T4F4)” the value was -0.0647; for “ZW10_O43264_568_LAPILCDGTATFVDLVPGFR (UniProt O43264)”, 0.00333.
Same read-out and setting: for “YES1_P07947_42_YRPENTPEPVSTSVSHYGAEPTTVSPCPSSSAK (UniProt P07947)” the value was -0.239; for “ZNF691_Q5VV52_230_THLEPAPYICCECGK (UniProt Q5VV52)”, -0.8.
Still for that read-out and setting: the figure for “YWHAH_Q04917_97_ELETVCNDVLSLLDK (UniProt Q04917)” is -0.178.

(Values after the supplement of paper PMC12067093, “Discovery and optimisation of a covalent ligand for TRIM25 and its application to targeted protein ubiquitination” (Chemical Science, 2025).)
